ALOX12 inhib = inhibitors of human 12-lipoxygenase (ALOX12); P18054; purified 12-hLO, xylenol orange hydroperoxide absorbance; Potency, µM (series often up to 57.1 µM), for the others: top-dose activity change, negative = inhibition, most hits filed as inhibitors; 150,000 compounds, 0.12% hits; AID 1452; active = well fitted inhibition curve with a large enough effect; inconclusive = small, poorly fitted or top-dose-only effect; note: potency is the fitted concentration of half-maximal effect; nearly all actives have a fitted effect of over 55% in size
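Lipoxygenase turnover measured by absorbance at 573 and 405 nm after Fe-XO development. Human 12hLO 150 nM, arachidonate 40 uM, pH 7.0 Hepes buffer with detergent; 15 min compound preincubation, 30 min reaction.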
LMNA splice mod = LMNA splicing modulation; AID 1487; HeLa LMNA splicing GFP/RFP minigene ratio, 48 h; Potency, µM (highest dose often 46.1 µM), inactives show at the highest dose ratio change, negative = inhibition, usual class: inhibitors; 200,000 compounds, 0.01% hits; active = well fitted inhibition curve with a large enough effect in the signal ratio, with a control signal flat, not every such curve was filed as active; inconclusive = small, poorly fitted or top-dose-only effect, or effect the other way, or a change in a side signal; the % refers to the signal ratio; note: potency is the fitted concentration of half-maximal effect
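S3 HeLa cells stably expressing lamin A-EGFP splicing minigene plus DsRed2, 600 cells/well, 48 h compound exposure at 37C. Laser-scanning cytometry; analysed as GFP (500-530 nm)/RFP (575-640 nm) total intensity ratio; 0.5% DMSO vehicle.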
PNC inhibitor = perinucleolar compartment assembly inhibition; PC3M PTB-GFP, PNC prevalence imaging, 16 h; stronger effect = lower value; activity change (PNC), negative = inhibition, % at 10 µM; 140,000 compounds, 3.1% hits; AID 2417;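 active = readout at or below -70, meaning at least 70% loss of cells showing the perinucleolar compartment, a nuclear body marking cancer cells; inconclusive = readout between -30 and a set limit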;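 note: plate controls were DMSO wells for no effect and camptothecin positive control wells for full effect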
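Compounds are pinned in duplicate onto adhered PC3M cells stably expressing GFP-tagged PTB and incubated 16 h at 37 C. Cells are then fixed, nuclei stained with Hoechst, and PNC-positive cells counted.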
HPGD block = inhibitors of human 15-hydroxyprostaglandin dehydrogenase (HPGD); purified HPGD, NADH fluorescence kinetic, PGE2 substrate; P15428; Potency, µM, inactives show at the top dose activity change, negative = inhibition, most hits filed as inhibitors; AID 894; 150,000 compounds, 4.3% hits; note: potency is the fitted concentration of half-maximal effect
Target sequence (P15428 whole entry, looked up): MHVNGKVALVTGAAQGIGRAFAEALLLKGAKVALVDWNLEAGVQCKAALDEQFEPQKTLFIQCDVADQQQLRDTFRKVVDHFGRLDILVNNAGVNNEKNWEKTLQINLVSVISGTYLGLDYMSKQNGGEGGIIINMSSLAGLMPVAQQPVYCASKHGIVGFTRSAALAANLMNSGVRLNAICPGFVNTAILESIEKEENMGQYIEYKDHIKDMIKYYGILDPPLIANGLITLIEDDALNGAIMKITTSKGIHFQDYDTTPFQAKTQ
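20 nM HPGD preincubated 15 min at room temperature with compound in 50 mM Tris-HCl pH 8, 0.01% Tween 20. Started with 1 mM NAD+ and 30 uM prostaglandin E2; NADH fluorescence (360/450 nm) read 5 times over 30-s intervals, last minus first.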
ALDH1A1 inh = blocks purified human ALDH1A1 activity | Potency, µM (top dose mostly 75.3 µM), for inactives: at the highest dose activity, negative = inhibition, actives largely listed as inhibitors | P00352 | 220,000 compounds, 7.3% hits | Purified ALDH1A1, NADH fluorescence, propionaldehyde substrate;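 note: potency is the fitted concentration of half-maximal effect; plate controls were no enzyme wells and a reference inhibitor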
Target sequence (P00352 whole entry, looked up): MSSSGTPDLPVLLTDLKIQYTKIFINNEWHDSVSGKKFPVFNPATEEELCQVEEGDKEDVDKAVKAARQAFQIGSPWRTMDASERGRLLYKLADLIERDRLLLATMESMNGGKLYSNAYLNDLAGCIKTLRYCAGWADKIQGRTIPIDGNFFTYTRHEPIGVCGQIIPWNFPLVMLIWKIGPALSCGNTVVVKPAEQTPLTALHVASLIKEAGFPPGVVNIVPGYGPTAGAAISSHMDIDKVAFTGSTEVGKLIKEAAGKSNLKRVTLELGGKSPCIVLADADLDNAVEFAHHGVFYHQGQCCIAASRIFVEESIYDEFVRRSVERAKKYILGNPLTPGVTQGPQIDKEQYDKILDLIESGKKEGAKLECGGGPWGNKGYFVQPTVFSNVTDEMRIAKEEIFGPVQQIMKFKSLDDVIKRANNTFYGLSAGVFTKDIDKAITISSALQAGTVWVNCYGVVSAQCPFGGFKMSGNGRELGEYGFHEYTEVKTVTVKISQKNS
The depositor's hits bear a star; [ ] = another dose, or the depositor's remark. Most compounds without a hit are left out; they make up all but 10% or so of the library. Unless noted, calls come from the whole dose curve; as a rule, active = well fitted inhibition curve with a large enough effect (not every such curve was filed as active); inconclusive = small, poorly fitted or top-dose-only effect, or another doubt; inactive = no such curve, though single readings can be large or run the other way. Unless noted, % is set by controls: 0 for no effect and ±100 for the full control effect.

What do the screens show for `CCN(C(=O)c1cccn(Cc2cccc(Cl)c2)c1=O)c1ccccc1`?
LMNA splice mod: 3%[46 µM]

How did CC(C)=CCc1c(O)cc2oc(C)cc(=O)c2c1O do in these assays?
ALOX12 inhib: 0%; HPGD block: 4.5µM*; ALDH1A1 inh: -2%

How did O=C(Nc1ccc(N2CCOCC2)cc1)c1ccc2nc(-c3ccco3)c(-c3ccco3)nc2c1 do in these assays?
ALOX12 inhib: 1%; LMNA splice mod: -3%; PNC inhibitor: -20; HPGD block: -9%; ALDH1A1 inh: 3%

Results for CCCN(CCC)CCCNC(=O)C1CCC(CNS(=O)(=O)c2ccc(NC(C)=O)cc2)CC1 (stereo unspecified) ?
LMNA splice mod: 1%[46 µM]

What do the screens show for `CCc1ccccc1N1C(=O)N(Cc2ccc(C#N)cc2)c2ccccc2S1(=O)=O`?
LMNA splice mod: 5%[46 µM]

What do the screens show for `Cn1c(=O)[nH]c2cc(-c3noc(-c4ccc(F)cc4)n3)ccc21`?
LMNA splice mod: 7%[46 µM]

How did O=C(CCN1C(=O)c2ccccc2C1=O)OCN1C(=O)c2ccccc2C1=O do in these assays?
ALOX12 inhib: 6%; LMNA splice mod: -3%; PNC inhibitor: -4; HPGD block: -16%; ALDH1A1 inh: -6%

What do the screens show for `CO/N=C/C1CCN(c2ncc(C(F)(F)F)cc2Cl)C1=O` (stereo unspecified)?
LMNA splice mod: inconclusive; ALDH1A1 inh: 32µM*

How did Cc1ccc(C2NC(=O)NC(O)(C(F)(F)F)C2C(=O)c2cccs2)o1 (stereo unspecified) do in these assays?
ALOX12 inhib: -3%; LMNA splice mod: -13%; PNC inhibitor: -27; HPGD block: -7%; ALDH1A1 inh: inconclusive

How did Cc1noc(C(=O)N2CC3(C)CC2CC(C)(C)C3)c1Cl (stereo unspecified) do in these assays?
ALOX12 inhib: -3%; LMNA splice mod: inconclusive; PNC inhibitor: inconclusive; HPGD block: -8%; ALDH1A1 inh: 18µM*

What do the screens show for `CN(C)c1ncc2ncc(=O)n(Cc3cccs3)c2n1`?
ALOX12 inhib: -6%; HPGD block: inconclusive; ALDH1A1 inh: inconclusive

What do the screens show for `O=c1c2ccccc2nnn1CSc1ccc2ccccc2n1`?
ALOX12 inhib: 0%; LMNA splice mod: inconclusive; PNC inhibitor: -104*; HPGD block: -23%; ALDH1A1 inh: 2%

Results for O=c1c2ccccc2ncn1-c1ccc(Cl)cc1 ?
ALDH1A1 inh: 5%

What do the screens show for `COc1ccc(N2CCN(C(=O)CSc3nc4ccccc4nc3Cc3ccc(Cl)cc3)CC2)cc1`?
LMNA splice mod: 7%[46 µM]

How did Cc1ccc(O)c(-c2cc(C(=O)NCc3ccc4c(c3)OCO4)[nH]n2)c1 do in these assays?
ALOX12 inhib: 1%; LMNA splice mod: -2%; PNC inhibitor: 20; HPGD block: 3.2µM*; ALDH1A1 inh: inconclusive

What do the screens show for `CC1(C(=O)Nc2nnc(SCc3ccccc3)s2)Cc2ccccc2C(=O)O1` (stereo unspecified)?
ALOX12 inhib: -4%; LMNA splice mod: 3%; PNC inhibitor: inconclusive; HPGD block: 28µM*; ALDH1A1 inh: inconclusive

How did CNc1nc(-c2c[nH]c3ccccc23)cs1 do in these assays?
ALOX12 inhib: -22%; LMNA splice mod: 14%; PNC inhibitor: 11; HPGD block: -24%; ALDH1A1 inh: 7.1µM*

Results for CC(=O)NCC(=O)OCC(=O)N1c2ccccc2Sc2ccccc21 ?
LMNA splice mod: -11%[9.22 µM]; ALDH1A1 inh: 25µM*

Results for Cc1nnc(NC(=O)CSCc2cc(=O)c3ccc(C)c(C)c3[nH]2)s1 ?
LMNA splice mod: -5%[46 µM]

How did O=S(=O)(O)O do in these assays?
ALOX12 inhib: 3%; LMNA splice mod: -4%; HPGD block: -4%; ALDH1A1 inh: inconclusive

Results for CCCn1c(=O)c(C(=O)NCC2CCCO2)c(O)c2ccccc21 (stereo unspecified) ?
LMNA splice mod: -5%[46 µM]; ALDH1A1 inh: -7%

Results for CCc1cccc(CC)c1NC(=O)CSc1nc2ccc(N3C(=O)C4C5C=CC(C5)C4C3=O)cc2s1 (stereo unspecified) ?
ALOX12 inhib: 6%; LMNA splice mod: inconclusive; PNC inhibitor: 0; HPGD block: 8.9µM*; ALDH1A1 inh: inconclusive

Results for Cc1ccnc(NC(=O)CCC(=O)N(CC(=O)NCCc2ccccc2)Cc2ccco2)c1 ?
ALOX12 inhib: -6%; LMNA splice mod: 6%; PNC inhibitor: 4; HPGD block: -7%; ALDH1A1 inh: 7.9µM*

What do the screens show for `O=C(NCC(c1ccco1)N1CCCCC1)c1ccc2c(c1)S(=O)(=O)c1ccccc1C2=O` (stereo unspecified)?
ALDH1A1 inh: 13µM*

What do the screens show for `COc1cc(Cl)c(C)cc1NC(=O)COC(=O)c1cc[n+]([O-])cc1`?
LMNA splice mod: 27%[46 µM]; ALDH1A1 inh: 16µM*

What do the screens show for `Cc1ccccc1C(=O)NC(=S)Nc1sc2c(c1C#N)CCC(C)C2` (stereo unspecified)?
ALOX12 inhib: inconclusive; LMNA splice mod: 26%; PNC inhibitor: inconclusive; HPGD block: -21%; ALDH1A1 inh: 10µM*

How did CCOC(=O)c1c(/N=C/N(C)C)sc(C=O)c1-c1ccccc1 do in these assays?
LMNA splice mod: -7%[46 µM]; ALDH1A1 inh: inconclusive

What do the screens show for `COc1ccc(C)cc1S(=O)(=O)N(C)CC(=O)Nc1ccccc1`?
ALOX12 inhib: -2%; LMNA splice mod: -7%; PNC inhibitor: -108*; HPGD block: -4%; ALDH1A1 inh: inconclusive

Results for COC(=O)CC1C(=O)NCCN1C(=O)CSc1nnc(Nc2ccc(C)cc2)s1 (stereo unspecified) ?
ALOX12 inhib: 4%; LMNA splice mod: 5%; PNC inhibitor: -28; HPGD block: -11%; ALDH1A1 inh: -4%

Results for COc1ccc(S(=O)(=O)NCCc2ccccc2)cc1 ?
ALOX12 inhib: -2%; LMNA splice mod: -8%; PNC inhibitor: 23; HPGD block: 3%; ALDH1A1 inh: inconclusive

How did CCc1ccc(NC(=O)COC(=O)CN2C(=O)COc3ccccc32)cc1 do in these assays?
ALOX12 inhib: -2%; LMNA splice mod: 6%; PNC inhibitor: 26; HPGD block: -11%; ALDH1A1 inh: -1%

How did O=C(NCc1ccc(F)cc1)C1CCN(S(=O)(=O)c2ccc3c(c2)CCCN3C(=O)C2CCC2)CC1 do in these assays?
LMNA splice mod: 10%[46 µM]

Results for Cc1ccc(/C=C2\NC(=S)NC2=O)cc1[N+](=O)[O-] ?
ALDH1A1 inh: -10%

Results for C/C(=N\NC(=O)c1ccoc1C)c1cccnc1 ?
ALOX12 inhib: -4%; LMNA splice mod: -4%; PNC inhibitor: -89*; HPGD block: -7%; ALDH1A1 inh: 4%

How did COCc1c(C)cc(C)c(/C=N/O)c1C do in these assays?
ALOX12 inhib: 5%; LMNA splice mod: -5%; PNC inhibitor: 33; HPGD block: 14µM*; ALDH1A1 inh: 12%

Results for O=C(NC(=S)Nc1ccc(S(=O)(=O)N2CCCCC2)cc1)c1ccc(Cl)cc1 ?
ALOX12 inhib: inconclusive; LMNA splice mod: 13%; PNC inhibitor: inconclusive; HPGD block: inconclusive; ALDH1A1 inh: 0.5µM*

Assay outcomes (PubChem)
